Reference: the supplement of paper PMC12340641
Where a name gives a salt, the structure may show the parent alone.

How the values were obtained:
[1] = target: IKZF1 (dCK*-IKZF1 fusion in HEK293FT) (UniProt Q13422); assay: inhibition of IKZF1 HTRF signal (DMSO = 0%, pomalidomide 10 uM = 100%); higher = lower IKZF1 protein level; conditions: compound concentration: 5 uM, overnight (~20 h)
Method in brief: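 HEK293FT cells stably expressing a dCK*-IKZF1 fusion (2000/well, 384-well) were treated overnight at 37 °C with 5 μM compound in single wells. They were then lysed 30 min at room temperature, and lysate was incubated overnight with a commercial HTRF total-IKZF1 antibody kit. The time-resolved FRET ratio (665/620 nm) was background-subtracted. Percent inhibition of IKZF1 signal was normalised per plate to vehicle (0%) and a reference degrader (100%).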

[2] = system: HEK293FT dCK*-only; assay: relative growth in counter assay (no AraC = 100%, AraC + DMSO = 0%); higher = more growth rescue independent of IKZF1; conditions: compound concentration: 5 uM; AraC concentration: 0.3 uM; overnight pretreatment + 4 days AraC
Method in brief: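 In 384-well plates, 300 HEK293FT cells per well expressing an engineered kinase construct alone got 5 μM compound 2 h after seeding. After overnight at 37 °C, 0.3 μM nucleoside suicide substrate plus medium was applied for 4 days. Counting of Hoechst 33342-stained nuclei by imaging on day 5 was normalised per plate, with 100% for no-substrate wells and 0% for substrate plus vehicle.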

[3] = system: HEK293FT dCK*-IKZF1; assay: relative growth recovery (pomalidomide 10 uM = 100%, DMSO = 0%); higher = more growth rescue (IKZF1 fusion degradation); conditions: compound concentration: 5 uM; AraC concentration: 0.3 uM; overnight pretreatment + 4 days AraC
Method in brief: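 On day 5, whole-well imaging was used to count Hoechst 33342-stained nuclei of HEK293FT cells stably carrying a deoxycytidine kinase–IKZF1 fusion. These cells had received 5 μM compound 2 h after seeding, followed after overnight at 37 °C by a nucleoside suicide substrate at 0.3 μM plus medium for 4 days. Growth recovery was normalised on each plate against a reference degrader and vehicle, which defined 100% and 0%, and values are duplicate means from separate days.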

Chain of IKZF1 (dCK*-IKZF1 fusion in HEK293FT) (Q13422 whole entry, looked up, the tested form may be a part): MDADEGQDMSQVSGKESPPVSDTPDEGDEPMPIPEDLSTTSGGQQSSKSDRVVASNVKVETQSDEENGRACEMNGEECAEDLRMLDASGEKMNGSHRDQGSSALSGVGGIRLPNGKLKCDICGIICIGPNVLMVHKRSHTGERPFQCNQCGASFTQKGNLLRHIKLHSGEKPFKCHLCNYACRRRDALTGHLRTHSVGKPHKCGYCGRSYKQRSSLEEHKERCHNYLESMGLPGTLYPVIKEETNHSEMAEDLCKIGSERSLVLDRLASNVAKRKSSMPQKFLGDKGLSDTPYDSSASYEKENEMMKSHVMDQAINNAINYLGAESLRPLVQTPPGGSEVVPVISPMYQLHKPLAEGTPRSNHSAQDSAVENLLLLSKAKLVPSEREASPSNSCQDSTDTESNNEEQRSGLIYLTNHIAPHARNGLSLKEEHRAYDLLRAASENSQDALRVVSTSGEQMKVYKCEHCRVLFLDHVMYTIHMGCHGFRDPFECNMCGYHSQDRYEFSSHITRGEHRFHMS

| SMILES | inhibition of IKZF1 HTRF signal [1] [%] | relative growth in counter assay [2] [%] | relative growth recovery [3] [%] |
| --- | --- | --- | --- |
| COc1cccc2c1C(=O)c1c(O)c3c(c(O)c1C2=O)C[C@@](O)(C(=O)CO)C[C@@H]3O[C@H]1C[C@H](N)[C@@H](O)[C@H](C)O1 [Epirubicin Hydrochloride] | 52.4 | -34.5 | -13.7 |
| C=CCNc1c(O)cc2c(O)c1C[C@@H](C)C[C@H](OC)[C@H](O)[C@@H](C)/C=C(\C)[C@H](OC(N)=O)[C@@H](OC)/C=C\C=C(/C)C(=O)N2 [Retaspimycin (Hydrochloride)] | -31 | -34.5 | -10.9 |
| C=C(NNC(=S)NNC(=S)Nc1ccccc1Cl)c1ccccn1 | 0.77 | -34.8 | -12.8 |
| Clc1ccccc1C(c1ccccc1)(c1ccccc1)n1ccnc1 [Clotrimazole] | -53.5 | 11.9 | 1.77 |
| COC(=O)Nc1nc2cc(C(=O)c3cccs3)ccc2[nH]1 [nocodazole] | -12 | -33 | -11.6 |
| Cn1c(NCCN(CCO)CCCc2ccc([N+](=O)[O-])cc2)cc(=O)n(C)c1=O [nifekalant] | -33.5 | -3.87 | 3.56 |
| CCN(CC)CCOc1ccc2c(c1)C(=O)c1cc(OCCN(CC)CC)ccc1-2 | -2.01 | -26.5 | -8.99 |
| CN(C)CCCN1c2ccccc2Sc2ccccc21 | -35.6 | 5.27 | -2.24 |
| CCCCCCCCN=c1ccn(CCCCCCCCCCn2ccc(=NCCCCCCCC)cc2)cc1 [Octenidine Dihydrochloride] | 64.7 | -35.3 | -14.7 |
| FC(F)(F)c1cc(NC(=S)Nc2ccc(Br)cc2-c2nnn[nH]2)cc(C(F)(F)F)c1 | -39 | -37.2 | -1.23 |
